Bioassay records: PubChem BioAssay, National Center for Advancing Translational Sciences (NCATS)
Many of the other results were omitted from the sample, so hits are more common in it than they were.
RGS4 inh: human RGS4 inhibition | Transcreener GDP fluorescence polarization, RGS4-accelerated GTP hydrolysis | Potency, µM (series often up to 114 µM), most hits filed as inhibitors | 390,000 compounds, 0.039% hits; also: nearly all actives have a fitted effect of over 75% in size
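MLSMR compounds (23 nl, pin-transferred) preincubated 10 min at room temperature with a 500nM (2x) first reagent, then RGS4 at 900nM (2x) plus Transcreener GDP mix added; fluorescence polarization (620/688 nm) read before and after 90 min at 30 °C.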
ASM inhibitor: blocks human secretory acid sphingomyelinase. P17405. 340,000 compounds, 0.006% hits. placental ASM, HMU-PC fluorogenic substrate, 60 min. Potency, µM (titrated, usually from 57.5 µM), usual class: inhibitors. AID 504937
Target sequence (P17405 47-631 limits assumed): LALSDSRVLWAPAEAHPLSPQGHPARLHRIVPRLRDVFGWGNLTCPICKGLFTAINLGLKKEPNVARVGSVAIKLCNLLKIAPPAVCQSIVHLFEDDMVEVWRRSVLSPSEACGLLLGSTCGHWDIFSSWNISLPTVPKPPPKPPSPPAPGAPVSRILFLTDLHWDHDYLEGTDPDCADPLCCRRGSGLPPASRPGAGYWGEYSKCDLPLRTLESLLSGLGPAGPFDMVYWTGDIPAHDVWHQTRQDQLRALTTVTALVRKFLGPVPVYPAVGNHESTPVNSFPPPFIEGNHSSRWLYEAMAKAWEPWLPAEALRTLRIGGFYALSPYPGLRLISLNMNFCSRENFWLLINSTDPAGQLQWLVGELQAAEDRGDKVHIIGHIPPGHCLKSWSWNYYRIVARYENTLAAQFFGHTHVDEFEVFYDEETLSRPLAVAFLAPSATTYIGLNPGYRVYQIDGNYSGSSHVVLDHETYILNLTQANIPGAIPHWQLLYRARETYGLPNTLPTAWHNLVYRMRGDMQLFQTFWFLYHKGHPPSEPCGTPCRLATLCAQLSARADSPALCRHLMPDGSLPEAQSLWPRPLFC
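Human placenta-derived ASM preincubated with compound 10 min at room temperature, then reacted with 9 uM (final) fluorogenic HMU-PC substrate for 60 min at 37 C. Stop solution raises pH to 10; fluorescence read at Ex 386/Em 447 nm.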
ClpP mod: qHTS Assay for Activators of ClpP; 340,000 compounds, 1.9% hits; purified B. subtilis ClpP, FRET peptide cleavage, 20 min; Potency, µM (titrated, usually from 57.5 µM); AID 651965, 2013; ATP-dependent Clp protease proteolytic subunit (Bacillus subtilis (strain 168)), P80244; active = well fitted falling curve with a large enough effect; inconclusive = small, poorly fitted or top-dose-only effect; inactive = no such curve, though single readings can be large or run the other way; also: the source files actives as falling curves though it sought activators and does not explain the sign; nearly all actives have a fitted effect of over 65% in size
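FRET quenching reversal measured ClpP activation: 10 microg/mL B. subtilis ClpP at pH 8 with the FRET-FV decapeptide, read at 430 nm after 320 nm excitation. The 20-min minus 0-min signal was scaled between DMSO/no-enzyme wells and ADEP (5.8 microM final).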
mIDH1 inhibitor: blocks human mutant IDH1 R132H enzyme | 390,000 compounds, 0.093% hits | Potency, µM (highest dose often 76.6 µM), most hits filed as inhibitors | IDH1-R132H enzyme, NADPH consumption, diaphorase/resazurin fluorescence | AID 602179; also: nearly all actives have a fitted effect of over 65% in size
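IDH1-R132H (0.5 ug/mL dispensed) in pH 7.5 Tris buffer was preincubated 30 min with compound, then given a substrate mix of 0.016 mM NADPH and 2 mM alpha-KG for 80 min at room temperature; remaining NADPH was read by diaphorase/resazurin fluorescence.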
Mito fusion act: mitochondrial division inhibition or fusion activation; AID 485298; Potency, µM (highest dose often 46.1 µM), actives largely listed as activators; S. cerevisiae fusion-defective mutant growth rescue, CellTiterGlo 48 h; 320,000 compounds, 0.23% hits; also: nearly all actives have a fitted effect of over 45% in size
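Growth-rescue viability read-out: after 48 h at the non-permissive 37C in glycerol/ethanol YPEG, yeast mitochondrial fusion mutants are measured by CellTiterGlo luminescence; compounds (23 nl pinned per well) restoring growth score as division inhibitors or fusion activators.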
LDHA block: inhibitors of human lactate dehydrogenase A | purified LDHA, NADH/diaphorase-resazurin fluorescence; active compounds read low | activity change, % (values are at about 110 or 230 µM) | 480,000 compounds, 0.15% hits | P00338 | AID 1347041; in the data active = activity change below about -30%; inconclusive = mostly about -25% to -30%
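Resorufin fluorescence (ex540/em590), read at 0 and 20 min after diaphorase/resazurin addition, reports the NADH left after a 5 min room-temperature reaction of 2 nM human LDH5 with 0.06 mM NADH and 0.2 mM pyruvate.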
Numbers stand for hits; [ ] = another dose, or the depositor's remark. Unless noted, calls follow the shape of the dose curve; as a rule, active = well fitted curve in the direction sought with a large enough effect; inconclusive = small, poorly fitted or top-dose-only effect, or another doubt; inactive = no such curve, though single readings can be large; an effect the other way counts as inactive or inconclusive.

Results for CCN(CC)c1ccc(/C=N/NC(=O)CC(C)C)cc1 ?
RGS4 inh: inactive; ASM inhibitor: inactive; ClpP mod: 18µM; mIDH1 inhibitor: inactive; Mito fusion act: inactive; LDHA block: inactive

Results for O=C(Cc1ccccc1)Nc1ccc2oc(-c3cccnc3)nc2c1 ?
RGS4 inh: inactive; ASM inhibitor: inactive; ClpP mod: 28µM; mIDH1 inhibitor: inactive; Mito fusion act: inactive; LDHA block: inactive

Results for COc1ccc(/C=N\NC(=O)c2ccc(F)cc2)cc1COc1ccccc1C(N)=O ?
RGS4 inh: inactive; ASM inhibitor: inactive; ClpP mod: inactive; mIDH1 inhibitor: inactive; Mito fusion act: inactive; LDHA block: inactive

What do the screens show for `COc1ccccc1N1CCN(S(=O)(=O)c2cc(C)c(C)cc2OC)CC1`?
LDHA block: inactive

Results for CCOCCn1c(SCC(=O)O)nc2c1c(=O)[nH]c(=O)n2C ?
LDHA block: inactive

Results for CC(C)c1noc(CN2CCN(c3cccc(F)c3C#N)CC2)n1 ?
LDHA block: inactive

Results for Cc1cc(S(=O)(=O)NC[C@H]2O[C@@H](n3ccc(N)nc3=O)[C@H](O)[C@@H]2O)c(C)s1 ?
ClpP mod: inactive; mIDH1 inhibitor: inactive; LDHA block: -30.6

Results for O=C(NCCCN1CCCC1)c1ccc(CSCc2cccc(Cl)c2)o1 ?
RGS4 inh: inactive; ASM inhibitor: inactive; ClpP mod: inactive; mIDH1 inhibitor: inactive; Mito fusion act: inactive; LDHA block: inactive

How did Cc1cc(N)n2ncc(-c3ccccc3)c2n1 do in these assays?
RGS4 inh: inactive; ASM inhibitor: inactive; ClpP mod: inactive; mIDH1 inhibitor: inactive; Mito fusion act: inactive; LDHA block: inactive

What do the screens show for `Cc1ccc(Nc2c(-c3c[nH]c4ccccc34)nc3ccccn23)cc1`?
RGS4 inh: inactive; ClpP mod: inactive; mIDH1 inhibitor: inactive; LDHA block: inactive

Results for COc1cccc(NC(=O)N2CCN(c3cccc(C)c3)C(C)C2)c1 (stereo not given) ?
RGS4 inh: inactive; ASM inhibitor: inactive; ClpP mod: inactive; mIDH1 inhibitor: inactive; Mito fusion act: inactive; LDHA block: inactive

Results for CC1CCc2c(sc(NC(=O)COC(=O)c3ccccc3NCc3ccco3)c2C#N)C1 (stereo not given) ?
RGS4 inh: inactive; ASM inhibitor: inactive; ClpP mod: 12.6µM; mIDH1 inhibitor: inactive; Mito fusion act: inactive; LDHA block: inactive

How did COc1ccc(NC(=O)CC#N)c(C)c1 do in these assays?
LDHA block: inactive

Results for Cc1cc(C)c(NC(=O)COC(=O)Cn2nc(-c3ccccc3)oc2=O)c(C)c1 ?
RGS4 inh: inactive; ASM inhibitor: inactive; ClpP mod: 22.4µM; mIDH1 inhibitor: inactive; LDHA block: inactive

Results for CCCN1CCC(NC(=O)Cc2c[nH]c3ccccc23)CC1 ?
LDHA block: inactive

How did CC(Nc1ncccc1[N+](=O)[O-])c1cccc(Cl)c1 (stereo not given) do in these assays?
LDHA block: inactive

How did CC(=O)C1(O)C(C)CC2C3CC=C4CC(O)CCC4(C)C3CCC21C (stereo not given) do in these assays?
RGS4 inh: inactive; ASM inhibitor: inactive; mIDH1 inhibitor: inactive; LDHA block: inactive

Results for CC(=O)NNC(=S)NCC(C)C ?
LDHA block: inactive

What do the screens show for `O=C(Nc1ccc2c(c1)CCC2)c1cc2ncccn2n1`?
LDHA block: inactive

Results for Fc1ccc(-c2nc(-c3cccs3)[nH]c2-c2ccc(F)cc2)cc1 ?
RGS4 inh: inactive; ASM inhibitor: inconclusive; ClpP mod: inconclusive; mIDH1 inhibitor: inactive; Mito fusion act: inactive; LDHA block: inactive

Results for N#Cc1cc(N)ccc1Sc1ccc(Cl)cc1 ?
RGS4 inh: inactive; ASM inhibitor: inactive; ClpP mod: 28µM; mIDH1 inhibitor: inactive; Mito fusion act: inactive; LDHA block: inactive

How did COc1ccc(CCN(C)Cc2ccc(OCc3ccccc3)c(OC)c2)cc1OC do in these assays?
RGS4 inh: inactive; ASM inhibitor: inactive; ClpP mod: inactive; mIDH1 inhibitor: inactive; Mito fusion act: inactive; LDHA block: -32

Results for C=CCn1c(SCC(=O)O)nnc1-c1cccs1 ?
RGS4 inh: inactive; ASM inhibitor: inactive; ClpP mod: inconclusive; mIDH1 inhibitor: inactive; Mito fusion act: inactive; LDHA block: inactive

Results for CCOC(=O)C1(C)NC(c2ccccc2F)C2C(=O)N(CC)C(=O)C21 (stereo not given) ?
RGS4 inh: inactive; ASM inhibitor: inactive; ClpP mod: 28µM; mIDH1 inhibitor: inactive; Mito fusion act: inactive; LDHA block: inactive

What do the screens show for `O=C(OCC(=O)N1CCCc2ccccc21)c1ccccc1NCCO`?
RGS4 inh: inactive; ASM inhibitor: inactive; ClpP mod: 32µM; mIDH1 inhibitor: inactive; Mito fusion act: inactive; LDHA block: inactive

How did CC(C)(C)C(=O)Nc1ccc2oc(-c3cc(F)c(F)cc3Cl)nc2c1 do in these assays?
RGS4 inh: inactive; ASM inhibitor: inactive; ClpP mod: 31.6µM; mIDH1 inhibitor: inactive; Mito fusion act: inactive; LDHA block: inactive

What do the screens show for `COCCCNC(=O)CC(NS(=O)(=O)c1ccc(OC)cc1)c1ccc(OC)cc1` (stereo not given)?
RGS4 inh: inactive; ASM inhibitor: inactive; ClpP mod: 22.4µM; mIDH1 inhibitor: inactive; Mito fusion act: inactive; LDHA block: inactive

Results for N#Cc1ccccc1NC(=O)c1cnc(N2CCOCC2)c2ccccc12 ?
RGS4 inh: inactive; ClpP mod: inactive; mIDH1 inhibitor: inactive; LDHA block: inactive

How did O=C1CC(C(=O)Nc2ccc(Cl)cc2[N+](=O)[O-])C2(CCCCC2)O1 (stereo not given) do in these assays?
RGS4 inh: inactive; ASM inhibitor: inactive; ClpP mod: 28µM; mIDH1 inhibitor: inactive; Mito fusion act: inactive; LDHA block: inactive

How did COc1ccc(S(=O)(=O)NC(C)C)cc1C(=O)N1CCOCC1 do in these assays?
RGS4 inh: inactive; ASM inhibitor: inactive; ClpP mod: 28µM; mIDH1 inhibitor: inactive; Mito fusion act: inactive; LDHA block: inactive

Results for Fc1ccc(Nc2nc(SCc3cccc(Cl)c3)nc3ccccc23)cc1 ?
RGS4 inh: inactive; ClpP mod: inconclusive; mIDH1 inhibitor: inactive; LDHA block: inactive

What do the screens show for `C=C(C)C(=O)Nc1cccc(C2=NOC3(C2)C[C@@H](C(N)=O)N(C(=O)c2ccc(Cl)cc2)C3)c1` (stereo not given in full)?
RGS4 inh: inactive; ASM inhibitor: inactive; ClpP mod: inactive; mIDH1 inhibitor: inactive; Mito fusion act: inactive; LDHA block: inactive

What do the screens show for `CN1C(=O)c2ccc(NC(=O)CSc3ccccc3)cc2C1=O`?
RGS4 inh: inactive; ASM inhibitor: inactive; ClpP mod: inactive; mIDH1 inhibitor: inactive; Mito fusion act: inactive; LDHA block: inactive

What do the screens show for `CCNC(=O)/C(C#N)=C/c1c(N2CCCCCC2)nc2c(C)cccn2c1=O`?
RGS4 inh: inactive; ASM inhibitor: inactive; ClpP mod: 16µM; mIDH1 inhibitor: inactive; Mito fusion act: inactive; LDHA block: inactive
